Experimental data: PubChem BioAssay AID504648 (National Center for Advancing Translational Sciences (NCATS), 2011)
In all, about 390,000 compounds went through this assay and about 610 (0.16%) were called active. Inconclusive results (about 4%) are left out. This is one part of a sample in which actives are shown more often than they occur. Unmarked numbers belong to inactive results. Calls come from the whole dose curve; as a rule, active = well fitted inhibition curve with a large enough effect; inconclusive = small, poorly fitted or top-dose-only effect, or effect the other way, or another doubt; inactive = no such curve, though single readings can be large or run the other way.

Experiment: Nrf2 qHTS screen for inhibitors: counterscreen for cytotoxicity
Settings: A549 ARE-Fluc cells, CellTiter-Fluor viability, 18-24 h; series mostly up to 46 µM; activity change, negative = cytotoxicity: at the top concentration
Procedure, shortened: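 A549 ARE-Fluc cells in 5% FBS OPTI-MEM, 5000 cells/well, rested 2 h then exposed to compounds in concentration-response for 18-24 h at 37 °C. Viability by CellTiter-Fluor fluorescence (Ex 405/Em 525) after 30 min; luciferase luminescence (BugLite, 15 min, RT) read afterwards.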
% is set by controls: 0 for no effect and ±100 for the full control effect; potency is the fitted concentration of half-maximal effect.

Which “activity change, negative = cytotoxicity” value does the source give for O=C(c1ccco1)N(Cc1cccs1)c1ccc(O)cc1 here?
The value was 18.3%.

For CCN1C(=O)c2ccccc2Sc2ccc(NC(=O)Cc3ccc(OC)cc3)cc21, which “activity change, negative = cytotoxicity” value is on record?
The value was -10.3%.

For CC(=O)OCC(NC(=O)C(Cc1ccccc1)NC(=O)OC(C)(C)C)C1OC(n2ccc(=O)[nH]c2=O)C(OC(C)=O)C1OC(C)=O (stereo not given), which “activity change, negative = cytotoxicity” value is on record?
The value was -1.95%.

With CCOc1ccc(NC(=O)CSc2nnc3c(n2)[nH]c2ccc(S(=O)(=O)N4CCOCC4)cc23)cc1 as the compound, how does the “activity change, negative = cytotoxicity” value read?
The value was 5.87%.

Which “activity change, negative = cytotoxicity” value does the source give for O=C1NS(=O)(=O)c2ccccc21 here?
Its value is 8.61%.

For CCCN1CCC(=O)N(C(CSc2ccc(OC)cc2)Cc2ccccc2)CC1 (stereo not given), which “activity change, negative = cytotoxicity” value is on record?
The value was -8.39%.

With CCOC(=O)CC1C(=O)NCCN1c1nc2c(C)cccn2c(=O)c1/C=C1\SC(=S)N(C(C)CC)C1=O (stereo not given) as the compound, how does the Potency read?
The Potency was 20.6 µM (active).

With COc1ccc(CN(Cc2ccccc2)C(=O)c2ccc(O)cc2)cc1COc1ccc(NC(C)=O)cc1 as the compound, how does the “activity change, negative = cytotoxicity” value read?
Its value is 0.528%.

For Cc1cc(NS(=O)(=O)c2ccc3oc(=O)c4ncn(C)c4c3c2)ccc1Br, which “activity change, negative = cytotoxicity” value is on record?
Its value is 7.19%.

Which “activity change, negative = cytotoxicity” value does the source give for CCOC(=O)c1c(SCC(=O)Nc2cccc(C)c2C)nc(=O)[nH]c1C here?
Its value is 5.98%.

Which “activity change, negative = cytotoxicity” value does the source give for O=S(=O)(Nc1cccc2cccnc12)c1cccc2cccnc12 here?
The value was -15.4%.

With Cc1c(C=O)n(C)n(-c2ccccc2)c1=O as the compound, how does the “activity change, negative = cytotoxicity” value read?
The value was -0.443%.

For Cc1ccc(-c2nc(=N)sn2Cc2ccccc2)cc1, which “activity change, negative = cytotoxicity” value is on record?
Its value is 1.46%.

Which “activity change, negative = cytotoxicity” value does the source give for O=[S+]([O-])(c1ccc2c(c1)OCCO2)N1CCN([S+](=O)([O-])c2c(Cl)cc(Cl)cc2Br)CC1 here?
Its value is -1.37%.

For Cc1noc(C)c1-c1ccc2ncnc(NCc3ccc4[nH]ccc4c3)c2c1, which “activity change, negative = cytotoxicity” value is on record?
The value was -2.7%.

Which “activity change, negative = cytotoxicity” value does the source give for CCc1cccc(NC(=O)c2cnc(N3CCOCC3)c3ccccc23)c1 here?
The value was -2.22%.

With COc1ccc(C2Nc3ccccc3C(=O)N2Cc2ccc(Cl)cc2)cc1COc1ccc(NC(C)=O)cc1 (stereo not given) as the compound, how does the “activity change, negative = cytotoxicity” value read?
Its value is -0.276%.

Which “activity change, negative = cytotoxicity” value does the source give for COc1ccccc1C(=O)OCc1cc(=O)n2nc(-c3cccs3)sc2n1 here?
Its value is -1.04%.

For COc1cc(OC)c2ccc(=O)oc2c1C(CCN1CCN(c2ccccc2)CC1)c1ccc2c(c1)OCO2 (stereo not given), which Potency is on record?
Its Potency is 23.1 µM (active).

With Cc1cccc(NC(=O)c2ccc3nc(C(C)C)oc3c2)c1C as the compound, how does the “activity change, negative = cytotoxicity” value read?
The value was -2.46%.

With Cc1ccc(Cn2ncc3c4sc(C)cc4n(C)c3c2=O)c(C)c1 as the compound, how does the “activity change, negative = cytotoxicity” value read?
The value was -0.122%.

Which “activity change, negative = cytotoxicity” value does the source give for CC(=O)N1CCCc2ccc(NS(=O)(=O)c3ccc(F)cc3F)cc21 here?
The value was -2.91%.

With COc1cc(NS(=O)(=O)c2ccc3c(c2)OCC(C(=O)N2CCCC2)O3)cc(OC)c1 (stereo not given) as the compound, how does the “activity change, negative = cytotoxicity” value read?
Its value is 11.7%.

With CCCN(CCC)C(=O)C1CCCN(c2ncnc3c2nc2n3CCCCC2)C1 (stereo not given) as the compound, how does the “activity change, negative = cytotoxicity” value read?
The value was -13.8%.

Which “activity change, negative = cytotoxicity” value does the source give for CCc1ccc(NC(=O)Cn2c(=O)n(CCC(=O)NCc3ccc4c(c3)OCO4)c(=O)c3ccccc32)cc1 here?
Its value is -0.967%.

Which “activity change, negative = cytotoxicity” value does the source give for COc1ccc(N2CCN(S(=O)(=O)c3ccc4c(c3)CC(=O)N4)CC2)cc1 here?
The value was -0.133% [at 92.2 µM].

With N#Cc1ccc(OC2=NS(=O)(=O)c3ccccc32)cc1 as the compound, how does the “activity change, negative = cytotoxicity” value read?
Its value is 8.95%.

Which “activity change, negative = cytotoxicity” value does the source give for Cc1ccc(-c2nnc3ccc(SCC(N)=O)nn23)cc1 here?
The value was -12.6%.

For CN1CCOc2cc(S(=O)(=O)N3CCN(S(=O)(=O)c4c(F)cccc4F)CC3)cnc21, which “activity change, negative = cytotoxicity” value is on record?
The value was 1.94%.

With CC(Nc1ncnc2ccc(-c3ccc4c(c3)OCO4)cc12)c1ccco1 (stereo not given) as the compound, how does the “activity change, negative = cytotoxicity” value read?
The value was -4.09%.

For CCOC(=O)C1CCN(c2ncnc3c2c(-c2ccccc2)cn3-c2cccc(C)c2)CC1, which “activity change, negative = cytotoxicity” value is on record?
Its value is -2.99%.

For O=C(Nc1cccc(S(=O)(=O)Nc2ccc(Cl)cc2)c1)c1ccc2c(c1)OCCO2, which Potency is on record?
Its Potency is 16.4 µM (active).

For Cc1cc(Nc2cc(N3CCN(C)CC3)nc(Sc3ccc(NC(=O)C4CC4)cc3)n2)n[nH]1, which “activity change, negative = cytotoxicity” value is on record?
The value was -6.27%.

Which “activity change, negative = cytotoxicity” value does the source give for Cc1cc2c(s1)c1cnn(Cc3cc(F)c(Cl)cc3Cl)c(=O)c1n2C here?
Its value is -4.09%.

For CCOC(=O)c1c(C)[nH]c2c1-c1ccccc1C(=O)C2=O, which Potency is on record?
Its Potency is 23.1 µM (active).

For COc1ccc(-c2nc(=N)sn2-c2ccccc2)cc1, which “activity change, negative = cytotoxicity” value is on record?
The value was -0.495%.

Which “activity change, negative = cytotoxicity” value does the source give for Oc1ccc(Br)cc1C1C=C(c2ccc3c(c2)OCO3)NC(c2ccc(Cl)cc2)N1 (stereo not given) here?
The value was -1.63%.

Which “activity change, negative = cytotoxicity” value does the source give for COCC(C)NCc1cc(Br)ccc1OC (stereo not given) here?
Its value is -4.58%.

For O=C(Nc1ncc([N+](=O)[O-])s1)C1COc2ccccc2O1 (stereo not given), which Potency is on record?
Its Potency is 20.6 µM (active).

Which “activity change, negative = cytotoxicity” value does the source give for CCc1ccccc1NC(=O)N1CCN(C(=O)c2nsc3ccccc23)CC1 here?
The value was 7.86%.

For OC[C@@H]1O[C@H](n2cnc3c(SCc4ccccc4)ncnc32)[C@H](O)[C@H]1O, which “activity change, negative = cytotoxicity” value is on record?
The value was -1.58%.

For O=c1ccc2c(-c3ccccc3S(=O)(=O)O)c3ccc(O)c(O)c3oc-2c1O, which Potency is on record?
The Potency was 13 µM (active).

With COc1ccc(-c2nnc(SCC(=O)Nc3ccccc3C)o2)cc1OC as the compound, how does the “activity change, negative = cytotoxicity” value read?
Its value is 8.42%.

Which “activity change, negative = cytotoxicity” value does the source give for COc1ccc(C2Nc3ccc(NC(=O)COC(C)=O)cc3C(=O)N2Cc2ccccc2)cc1COc1ccc(NC(C)=O)cc1 (stereo not given) here?
Its value is -10.7%.

For CCOC(=O)c1c(C)[nH]c(C)c1S(=O)(=O)N(C)CC(=O)N1CCN(c2ccccc2)CC1, which “activity change, negative = cytotoxicity” value is on record?
The value was -2.2%.

For O=C1c2ccccc2C(=O)N1c1ccc(S(=O)(=O)N2CCOCC2)c2ccccc12, which “activity change, negative = cytotoxicity” value is on record?
Its value is 9.66%.

For O=C(NC(Nc1nc2ccc([N+](=O)[O-])cc2s1)(C(F)(F)F)C(F)(F)F)c1ccccc1, which Potency is on record?
Its Potency is 10.3 µM (active).

For O=C(CNC(=O)c1ccc(Cl)c(C(F)(F)F)c1)OC(C(=O)Nc1cc(C(F)(F)F)ccc1Cl)c1ccccc1 (stereo not given), which “activity change, negative = cytotoxicity” value is on record?
Its value is 6.99%.

Which “activity change, negative = cytotoxicity” value does the source give for COc1ccc(-c2ccc(C3C4C=CCCC4(C)C(=O)N3Cc3ccccc3)c(F)c2)cc1OC (stereo not given) here?
Its value is -6.6%.

With Cc1cccc(C)c1-n1c(C)cc(/C=C2\C(=O)NN(c3ccccc3)C2=O)c1C as the compound, how does the Potency read?
The Potency was 20.6 µM (active).

Which “activity change, negative = cytotoxicity” value does the source give for CC(=O)c1ccc(NC(=O)CSc2c(C(C)C)cnc3c2c(=O)n(C)c(=O)n3C)cc1 here?
Its value is 0.808%.

With C/C=C/c1ccc(OCCOc2ccc(C=O)cc2OC)c(OC)c1 as the compound, how does the “activity change, negative = cytotoxicity” value read?
The value was -2.78%.

For Cc1ccc(NC(=O)C(Cc2ccccc2)NS(=O)(=O)c2ccc3c(c2)oc(=O)n3C)cc1C (stereo not given), which “activity change, negative = cytotoxicity” value is on record?
The value was -0.129%.

Which “activity change, negative = cytotoxicity” value does the source give for Cc1c(C)n(Cc2ccc(Cl)cc2)c2ccc(C(=O)NCCc3ccc(S(N)(=O)=O)cc3)cc12 here?
The value was -0.406%.

For COC(=O)Cc1csc(/N=C/c2c(O)n(-c3cccc(C(F)(F)F)c3)c(=O)c3ccccc23)n1, which “activity change, negative = cytotoxicity” value is on record?
Its value is -0.417%.

Which “activity change, negative = cytotoxicity” value does the source give for C=C1CCN(C(CC(C)C)C(=O)N2CCOCC2)S(=O)(=O)c2ccccc21 (stereo not given) here?
The value was 5.21%.

For COc1ccc(Cn2c(C(=O)O)c(CNCc3cccc(OC)c3)c3ccc(C)cc32)cc1, which Potency is on record?
Its Potency is 8.2 µM (active).

With COc1ccc(C(=O)N(Cc2ccccc2)Cc2ccc(OC)c(COc3ccc(NC(C)=O)cc3)c2)c(O)c1 as the compound, how does the “activity change, negative = cytotoxicity” value read?
Its value is 10.5%.

For COc1ccc(Br)cc1C1C2C=CCC(C)C2C(=O)N1Cc1ccccc1 (stereo not given), which “activity change, negative = cytotoxicity” value is on record?
The value was -9.11%.

For COc1ccc2c(CNCCc3ccccc3C)c(C(=O)O)n(Cc3ccccc3C)c2c1, which “activity change, negative = cytotoxicity” value is on record?
Its value is 2.98%.
